The values below come from PubChem BioAssay (EPA / NIEHS).

Activity calls are given as the source filed them. How the source made its calls: active means hit-call score of the fitted dose curve at least 0.9, where 1 is the maximum; inactive means score below 0.9.

A short description of test [1]: ATG_CRE_CIS: Attagene CIS-FACTORIAL HepG2 Assay for human cAMP Responsive Element (CRE) binding protein 3 (AID 2282926). The note with it: HepG2 CRE cis-reporter, Attagene multiplexed mRNA; actives raise or lower the signal. An outline of the steps:
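Endogenous transcription factor activity read via CRE-regulated reporter transcripts in transfected HepG2 cells. After 24 h exposure, RNA was reverse-transcribed, amplified, fluorescently labelled and sized by capillary electrophoresis; gain or loss fitted against DMSO.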

Test [2] has as its target CCAAT/enhancer-binding protein beta (Homo sapiens) (UniProt P17676). The experiment in a line: ATG_C_EBP_CIS: Attagene CIS-FACTORIAL HepG2 Assay for human CCAAT/Enhancer Binding Protein (C/EBP) beta (AID 2282927). The note with it: HepG2 Attagene cis-factorial transcription factor reporter; actives raise or lower the signal. In outline:
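Endogenous transcription factor activity in human liver HepG2 cells is inferred from induction of a CEBPB-linked reporter mRNA. Exposure lasts 24 h; activity is fitted in both directions relative to DMSO.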

Test [3] is described as follows: ATG_CMV_CIS: Attagene CIS-FACTORIAL HepG2 Assay for human CMV (Internal Marker) (AID 2282928).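 Further: endpoint acts as a background internal control marker rather than a target.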 The note with it: HepG2 CMV promoter reporter, transcription factor profiling; actives raise or lower the signal. An outline of the steps:
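24 h chemical treatment, HepG2 with transient multi-reporter transfection; RNA → oligo(dT) RT → PCR → 6-FAM extension → HpaI digest → CE fluorescence. Bidirectional fit, DMSO negative control.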

Test [4] can be described thus: ATG_DR4_LXR_CIS: Attagene CIS-FACTORIAL HepG2 Assay for human Liver X Receptor (LXR), DR4 submotif (AID 2282929). The note with it: HepG2 Attagene DR4 cis-reporter, mRNA transcription; actives raise or lower the signal. In outline:
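Endogenous factor activity at a DR4 cis-element is read as reporter mRNA in transiently transfected HepG2 cells. Exposure lasts 24 h; transcripts are amplified, fluorescently labelled and sized by capillary electrophoresis, with DMSO as baseline.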

Test [5] deals with Aryl hydrocarbon receptor (Homo sapiens) (UniProt P35869). The experiment in a line: ATG_Ahr_CIS: Attagene CIS-FACTORIAL HepG2 Assay for human Aryl Hydrocarbon Receptor (Ahr) (AID 2282930). The note with it: HepG2 AhR cis-factorial reporter transcription; actives raise or lower the signal. An outline of the steps: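 Transient MRTU transfection of HepG2 → 24 h compound exposure → total RNA, oligo(dT) RT → PCR, 6-FAM extension, HpaI cut → CE fluorescence. DMSO = baseline; bidirectional curve fit.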
Sequence of Aryl hydrocarbon receptor (Homo sapiens) (P35869 whole entry, looked up): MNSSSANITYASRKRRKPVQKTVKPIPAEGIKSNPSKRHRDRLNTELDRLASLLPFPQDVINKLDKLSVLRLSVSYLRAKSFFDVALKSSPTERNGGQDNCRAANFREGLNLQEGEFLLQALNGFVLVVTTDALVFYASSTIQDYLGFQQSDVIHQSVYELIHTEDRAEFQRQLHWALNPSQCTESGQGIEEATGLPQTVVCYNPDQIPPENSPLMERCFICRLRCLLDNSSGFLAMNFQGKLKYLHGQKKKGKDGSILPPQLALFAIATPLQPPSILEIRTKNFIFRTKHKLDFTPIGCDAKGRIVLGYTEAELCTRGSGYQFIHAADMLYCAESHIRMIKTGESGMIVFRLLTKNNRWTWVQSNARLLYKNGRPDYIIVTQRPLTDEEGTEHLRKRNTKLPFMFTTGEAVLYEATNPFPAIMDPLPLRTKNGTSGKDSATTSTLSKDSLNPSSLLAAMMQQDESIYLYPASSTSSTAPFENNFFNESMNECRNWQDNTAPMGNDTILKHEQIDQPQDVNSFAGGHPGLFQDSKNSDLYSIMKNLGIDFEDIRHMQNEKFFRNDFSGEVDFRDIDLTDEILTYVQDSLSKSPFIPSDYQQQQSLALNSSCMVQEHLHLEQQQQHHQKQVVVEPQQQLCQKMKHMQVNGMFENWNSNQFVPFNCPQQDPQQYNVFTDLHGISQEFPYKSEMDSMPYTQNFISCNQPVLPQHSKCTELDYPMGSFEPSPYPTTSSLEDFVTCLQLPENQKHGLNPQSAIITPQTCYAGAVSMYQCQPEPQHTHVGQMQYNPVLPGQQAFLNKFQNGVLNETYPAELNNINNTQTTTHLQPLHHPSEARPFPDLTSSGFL

Test [6] in a line: ATG_AP_1_CIS: Attagene CIS-FACTORIAL HepG2 Assay for human Activator Protein 1 (AP-1) (AID 2282931). Particulars: HepG2 Attagene cis-factorial AP-1 reporter mRNA; actives raise or lower the signal. In outline: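 Fluorescence of labelled PCR fragments separated by capillary electrophoresis gives reporter mRNA levels. HepG2 with transfected cis-regulated reporter units, 24 h exposure; DMSO serves as baseline for bidirectional curve fits.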

A short description of test [7]: ATG_AP_2_CIS: Attagene CIS-FACTORIAL HepG2 Assay for human Activator Protein 2 (AP-2) (AID 2282932). The note with it: HepG2 AP-2 cis-reporter, Attagene transcription factor profiling; actives raise or lower the signal. In outline: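 Endogenous transcription factor activity is reported through transfected multiplex reporter constructs in HepG2, after 24 h of compound exposure. Transcripts were quantified by RT-PCR and capillary electrophoresis of fluorescent fragments. Bidirectional fit against DMSO.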

Test [8] in a line: ATG_BRE_CIS: Attagene CIS-FACTORIAL HepG2 Assay for human Bone Morphogenetic Protein (BMP) Response Element (BRE) (AID 2282933). The note with it: HepG2 BMP response element reporter, Attagene transcription factor profiling; actives raise or lower the signal. In outline: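 Endogenous transcription factor activity at a BMP response element was monitored in transfected HepG2 cells 24 h after dosing. Fluorescent RT-PCR products were resolved by capillary electrophoresis, and activity was fitted in both directions versus DMSO.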

In test [9] the target is Retinoic acid receptor alpha (Homo sapiens) (UniProt P10276). Description: ATG_DR5_RAR_CIS: Attagene CIS-FACTORIAL HepG2 Assay for human Retinoic Acid Receptor Alpha (RARE), DR5 submotif (AID 2282934). Particulars: HepG2 Attagene cis-factorial RARE DR5 reporter, mRNA; actives raise or lower the signal. An outline of the steps:
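Transient MRTU transfection of HepG2; 24 h compound treatment; TriZol RNA, oligo(dT) RT, PCR, FAM labelling, capillary electrophoresis. Bidirectional fit vs DMSO. Endogenous TF activity at DR5 RARE.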

For test [10], the target named is Transcription factor E2F1 (Homo sapiens) (UniProt Q01094). Description: ATG_E2F_CIS: Attagene CIS-FACTORIAL HepG2 Assay for human E2F Transcription Factor 1 (AID 2282935). The note with it: HepG2 Attagene cis-reporter, E2F reporter RNA transcripts; actives raise or lower the signal. In outline: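 Gain or loss of reporter transcript, fitted against DMSO, reflects E2F1-driven transcription. Transiently transfected HepG2 dosed 24 h before RNA isolation. Quantified by fluorescent RT-PCR products separated by capillary electrophoresis.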
Sequence of Transcription factor E2F1 (Homo sapiens) (Q01094 whole entry, looked up): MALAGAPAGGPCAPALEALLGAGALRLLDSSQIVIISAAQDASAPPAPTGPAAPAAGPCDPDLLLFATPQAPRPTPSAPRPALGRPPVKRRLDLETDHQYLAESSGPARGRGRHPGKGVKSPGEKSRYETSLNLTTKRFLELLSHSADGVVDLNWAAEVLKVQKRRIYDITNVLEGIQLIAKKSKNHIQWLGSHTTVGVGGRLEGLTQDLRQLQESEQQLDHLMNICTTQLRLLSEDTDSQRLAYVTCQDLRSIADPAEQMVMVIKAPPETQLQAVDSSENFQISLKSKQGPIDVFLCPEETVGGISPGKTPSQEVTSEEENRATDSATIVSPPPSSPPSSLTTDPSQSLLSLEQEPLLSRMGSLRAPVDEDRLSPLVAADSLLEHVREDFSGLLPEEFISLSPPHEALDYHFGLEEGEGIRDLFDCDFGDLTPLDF

A short description of test [11]: ATG_E_Box_CIS: Attagene CIS-FACTORIAL HepG2 Assay for human Enhancer Box (E-box) (AID 2282936). Particulars: HepG2 E-box cis-reporter transcription, actives raise or lower the signal. In outline:
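E-box-driven reporter transcripts measured in transiently transfected HepG2 after 24 h exposure: RNA reverse-transcribed, PCR-amplified, fluorescently labelled, digested and resolved by capillary electrophoresis. Gain or loss relative to DMSO.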

Test [12] can be described thus: ATG_M_61_CIS: Attagene CIS-FACTORIAL HepG2 Assay for M61 Transcription Factor (Internal Marker) (AID 2282937). Particulars: HepG2 Attagene CIS-FACTORIAL M61 internal marker reporter; actives raise or lower the signal. An outline of the steps:
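This endpoint serves as an internal background control within a multiplexed HepG2 cis-reporter panel. Cells are exposed for 24 h; reporter mRNA is amplified, fluorescently labelled and sized by capillary electrophoresis, with DMSO as negative control.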

Test [13] in a line: ATG_EGR_CIS: Attagene CIS-FACTORIAL HepG2 Assay for human Early Growth Response 1 (EGR1) (AID 2282938). Particulars: HepG2 Attagene CIS-FACTORIAL EGR reporter mRNA; actives raise or lower the signal. In outline: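 HepG2, transient MRTU transfection (cis promoters), 24 h compound. RNA → RT (oligo-dT) → PCR → 6-FAM labelling → HpaI cut → CE fluorescence. Bidirectional fit, DMSO baseline.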

Test [14] can be described thus: ATG_M_19_CIS: Attagene CIS-FACTORIAL HepG2 Assay for M19 Transcription Factor (Internal Marker) (AID 2282939). Particulars: HepG2 Attagene CIS-FACTORIAL M19 internal marker reporter; actives raise or lower the signal. An outline of the steps: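 Background-control endpoint from a multiplexed HepG2 reporter panel. Cells carrying cis-regulated reporter constructs are treated 24 h, then reporter transcripts are amplified, fluorescently labelled and sized by capillary electrophoresis. DMSO defines baseline.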

The nature of test [15]: ATG_ERE_CIS: Attagene CIS-FACTORIAL HepG2 Assay for Estrogen Response Element (ERE) (AID 2282940). Particulars: HepG2 ERE cis-reporter, Attagene RNA transcript; actives raise or lower the signal. In outline: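 Cells used were human hepatoma HepG2, transfected with multiple reporter transcription units under cis-regulatory promoters. Reporter mRNA, read 24 h post-dosing via fluorescent RT-PCR products on capillary electrophoresis, was fitted bidirectionally relative to DMSO.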

Test [16] is described as follows: ATG_Ets_CIS: Attagene CIS-FACTORIAL HepG2 Assay for human Erythroblast Transformation Specific (ETS) (AID 2282941). Particulars: HepG2 ETS cis-reporter transcription, actives raise or lower the signal. In outline: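 Cis-regulated reporter mRNA induction in HepG2 (transient transfection), 24 h exposure, RT-PCR plus capillary electrophoresis detection; DMSO serves as negative control and baseline.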

In test [17] the target is Hepatocyte nuclear factor 3-beta (Homo sapiens) (UniProt Q9Y261). The experiment in a line: ATG_FoxA2_CIS: Attagene CIS-FACTORIAL HepG2 Assay for human Forkhead box A2 (FOXA2) (AID 2282942). The note with it: HepG2 cis-reporter transcription factor activity, 24 h; actives raise or lower the signal. In outline:
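Cells: HepG2, transient multiplex reporter transfection. Exposure 24 h. Detection: reporter-specific RT-PCR, fluorescent labelling, restriction digest, capillary electrophoresis. Analysis: bidirectional curve fit, DMSO as negative control.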

Test [18] is described as follows: ATG_FoxO_CIS: Attagene CIS-FACTORIAL HepG2 Assay for human Forkhead box O (FoxO) (AID 2282943). Particulars: HepG2 Attagene cis-reporter, FoxO element, mRNA; actives raise or lower the signal. In outline:
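HepG2, transient MRTU transfection (cis element, endogenous TFs). Dose 24 h. TriZol RNA → oligo(dT) RT → PCR → 6-FAM primer extension → HpaI cut → CE. Gain/loss vs DMSO.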

Test [19] is described as follows: ATG_GATA_CIS: Attagene CIS-FACTORIAL HepG2 Assay for human GATA Binding Protein (AID 2282944). Particulars: HepG2 GATA cis-element reporter, Attagene multiplex mRNA; actives raise or lower the signal. An outline of the steps:
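Endogenous transcription factor activity was captured through cis-promoter-driven reporters in transfected HepG2 cells. After 24 h exposure, reporter transcripts were quantified by RT-PCR with fluorescent capillary electrophoresis, and responses fitted both directions against DMSO.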

The nature of test [20]: ATG_GLI_CIS: Attagene CIS-FACTORIAL HepG2 Assay for human Zinc Finger Protein GLI1 (AID 2282945). Particulars: HepG2, Attagene cis-factorial reporter mRNA, GLI element; actives raise or lower the signal. An outline of the steps:
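Bidirectional curve fits relative to DMSO, using reporter mRNA levels from RT-PCR plus capillary electrophoresis. Cells were HepG2 transiently carrying cis-regulated reporter constructs, harvested 24 h after dosing.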

Sequence of Retinoic acid receptor alpha (Homo sapiens) (P10276 whole entry, looked up): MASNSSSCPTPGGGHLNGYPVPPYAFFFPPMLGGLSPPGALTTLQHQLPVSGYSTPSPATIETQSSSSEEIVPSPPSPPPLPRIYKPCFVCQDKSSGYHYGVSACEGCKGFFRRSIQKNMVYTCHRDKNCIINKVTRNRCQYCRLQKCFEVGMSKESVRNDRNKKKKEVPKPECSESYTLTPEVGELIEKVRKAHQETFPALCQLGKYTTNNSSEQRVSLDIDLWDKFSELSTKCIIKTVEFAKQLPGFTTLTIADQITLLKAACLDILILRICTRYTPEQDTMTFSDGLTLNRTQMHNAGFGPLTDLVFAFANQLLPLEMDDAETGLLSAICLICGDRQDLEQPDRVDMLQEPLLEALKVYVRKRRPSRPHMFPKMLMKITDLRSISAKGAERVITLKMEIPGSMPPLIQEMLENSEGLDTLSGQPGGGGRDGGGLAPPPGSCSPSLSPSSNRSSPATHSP
Sequence of CCAAT/enhancer-binding protein beta (Homo sapiens) (P17676 whole entry, looked up): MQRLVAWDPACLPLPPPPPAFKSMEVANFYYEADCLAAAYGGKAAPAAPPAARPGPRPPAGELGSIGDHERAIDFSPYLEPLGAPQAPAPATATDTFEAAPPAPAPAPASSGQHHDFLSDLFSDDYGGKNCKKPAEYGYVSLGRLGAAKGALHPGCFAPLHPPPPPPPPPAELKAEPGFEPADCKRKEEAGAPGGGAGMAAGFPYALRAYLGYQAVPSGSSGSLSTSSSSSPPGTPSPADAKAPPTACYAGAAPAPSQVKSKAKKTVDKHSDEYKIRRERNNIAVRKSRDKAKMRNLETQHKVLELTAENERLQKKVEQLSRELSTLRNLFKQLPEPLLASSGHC
Sequence of Hepatocyte nuclear factor 3-beta (Homo sapiens) (Q9Y261 whole entry, looked up): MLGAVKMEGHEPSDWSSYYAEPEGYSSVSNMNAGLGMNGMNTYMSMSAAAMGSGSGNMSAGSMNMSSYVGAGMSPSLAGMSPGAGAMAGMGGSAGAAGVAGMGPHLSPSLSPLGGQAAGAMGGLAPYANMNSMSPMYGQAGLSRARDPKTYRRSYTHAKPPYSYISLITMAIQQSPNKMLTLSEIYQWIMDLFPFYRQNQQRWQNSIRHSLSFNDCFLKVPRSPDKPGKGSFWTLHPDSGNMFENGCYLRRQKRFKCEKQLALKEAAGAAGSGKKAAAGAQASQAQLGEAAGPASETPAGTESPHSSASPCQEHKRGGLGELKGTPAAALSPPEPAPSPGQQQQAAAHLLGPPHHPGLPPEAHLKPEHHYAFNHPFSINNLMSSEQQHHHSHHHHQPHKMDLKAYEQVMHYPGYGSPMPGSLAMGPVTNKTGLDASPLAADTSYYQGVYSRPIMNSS

Regarding `OC1OCCOC1O` (stereo unspecified), the result in test [1], in test [2], in test [3], in [4], in [5] and in test [6] was inactive. The compound was called inactive in test [7], in test [8], in [9], in [10], in test [11] and in test [12]. Also, the result in test [13], in [14], in [15], in test [16], in test [17] and in test [18] was inactive. For the same compound, the compound was called inactive in test [19] and in test [20].
In the case of `CC(C)(C)C1CCCCC1=O` (stereo unspecified), the call in test [1], in test [2], in test [3], in test [4], in test [5] and in [6] was inactive. Moreover, the compound was called inactive in [7], in [8], in [9], in test [10], in test [11] and in test [12]. Besides, the outcome in [13], in [14], in [15], in test [16], in test [17] and in [18] was inactive. Besides, the outcome in [19] and in test [20] was inactive.
Regarding `C[Si](C)(C)O[Si](O)(O)O`, the result in [1], in [2], in [3], in [4], in test [5] and in test [6] was inactive. Moreover, the result in test [7], in test [8], in test [9], in test [10], in test [11] and in test [12] was inactive. In addition, the outcome in [13], in test [14], in test [15], in test [16], in test [17] and in test [18] was inactive. Besides, the outcome in [19] and in [20] was inactive.
In the case of `Nc1ccc(N=Nc2ccccc2)c(N)n1`, the compound was classed as inactive in test [1], in test [2], in test [3], in test [6], in [7] and in test [8]. Moreover, the outcome in [9], in test [10], in [12], in [14], in test [15] and in test [16] was inactive. Moreover, the call in test [17], in [19] and in test [20] was inactive. Also, the AC50 in test [4] is 48.5 µM (active); in test [5], 23.5 µM (active); in [11] it was 70.9 µM (active); in test [13], 70.5 µM (active).
On to `CCOC(=O)c1ccc(N(C)C)cc1`, for which the compound was classed as inactive in test [1], in test [2], in [3], in test [4], in test [6] and in test [7]. The outcome in test [8], in test [9], in test [10], in test [11], in test [12] and in test [13] was inactive. Moreover, the compound was called inactive in [14], in [15], in [16], in test [17], in test [19] and in test [20]. The AC50 in test [5] is 44.4 µM (active).
Consider `O=CN1CCCCC1`, for which the call in test [1], in [2], in test [3], in test [4], in test [5] and in test [6] was inactive. The call in test [7], in [8], in test [9], in [10], in [11] and in test [12] was inactive. In addition, the compound was called inactive in [13], in [14], in [15], in test [16], in test [17] and in test [20].

For orientation: AC50 means the concentration giving half of the maximal activity seen.
